# High-throughput results (PubChem)
# UDG counter: counter-screen for AID inhibitors: uracil-DNA glycosylase inhibition; FRET deamination/UDG coupled assay, UDG read, 4 h; Potency, µM (highest dose often 115 µM), for inactives: at the highest dose activity change, negative = inhibition, most hits filed as inhibitors; 91,000 tested, 0.14% active; also: nearly all actives have a fitted effect of over 65% in size
# AID inhibitor: inhibitors of human activation induced cytidine deaminase; 91,000 tested, 0.32% active; Potency, µM (titrated, usually from 115 µM), hits mostly inhibitors; AID deamination FRET fluorescence, UDG-coupled, 4 h; Q9GZX7; also: nearly all actives have a fitted effect of over 25% in size
# Target sequence (Q9GZX7 whole entry, looked up): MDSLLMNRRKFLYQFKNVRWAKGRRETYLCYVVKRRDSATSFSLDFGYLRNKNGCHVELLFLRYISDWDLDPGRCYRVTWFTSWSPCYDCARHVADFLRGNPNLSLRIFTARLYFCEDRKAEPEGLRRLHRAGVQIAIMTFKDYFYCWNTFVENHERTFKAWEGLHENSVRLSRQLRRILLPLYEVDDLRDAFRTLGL
# The depositor's hits bear a star; i = inactive; ? = inconclusive; [ ] = another dose, or the depositor's remark. Only some compounds are listed: those with a hit (about 0.47% of all), similar ones and a draw of the others. Calls follow the shape of the dose curve; as a rule, active = well fitted curve in the direction sought with a large enough effect; inconclusive = small, poorly fitted or top-dose-only effect, or another doubt; inactive = no such curve, though single readings can be large; an effect the other way counts as inactive or inconclusive. % is scaled to controls: 0 for no effect and ±100 for the full control effect; potency is read from the fitted curve at half-maximal effect.
SMILES,UDG counter,AID inhibitor
CCCn1nc(C(=O)Nc2nccs2)c2ccccc2c1=O,6.5%,i
CCCN(CCC)CC(O)Cn1cc(/C=C/C(=O)c2ccc(OCC)cc2)c2ccccc21 (stereo not given),-23.7%,35.5µM*
CN1CCC(N(C)C(=O)c2nn(-c3ccccc3)c(=O)c3ccccc23)CC1,8.4%,i
Cc1nc(-c2ccncc2)[nH]c(=O)c1CC(=O)N(C)C(C)C(C)(C)C (stereo not given),2.7%,i
CN(C(=O)C1CCN(c2ncnc3c2nc2n3CCCCC2)CC1)c1ccccc1F,2.3%,i
O=C(O)c1cccc(NC(=O)c2cccc(S(=O)(=O)Nc3cccc(C(=O)O)c3)c2)c1,-6.7%,i
CCN(CC)S(=O)(=O)c1ccc(C)c(NC(=O)c2nn(-c3ccccc3)c(=O)c3ccccc23)c1,-4.4%,i
N#Cc1cccc(C(=O)NCCc2cccs2)c1,6.9%,i
CC(=O)c1ccc(NC(=O)CC2Nc3cccc4cccc(c34)NC2=O)cc1 (stereo not given),?,79.4µM*
Cc1cc(C)c(S(=O)(=O)N2CCN(Cc3nc4ccc(C)cc4o3)CC2)c(C)c1,89.1µM*,?
N[C@@H](CCC(=O)N[C@H](CSN=O)C(=O)NCC(=O)O)C(=O)O,-12.1%,i
CCC1=Nc2cc(C(=O)N3CCC(C)CC3)ccc2Sc2ccc(C)cc21,-12.9%,31.6µM*
CCc1cccc(C)c1Nc1c(-c2cccs2)nc2ncccn12,6.0%,?
Cc1ccc(Cc2nc3ccccc3nc2SCC(=O)N2CCCCC2C)cc1 (stereo not given),-18.9%,50.1µM*
CC(=O)Nc1ccc(C(=O)C(C)Sc2ccc(C(F)(F)F)cn2)cc1 (stereo not given),3.5%,i
COc1ccc(S(=O)(=O)N(CC(=O)Nc2cccc(C(F)(F)F)c2)c2ccc(C)cc2)cc1,-11.2%,25.1µM*
Oc1ccc(N=Cc2ccccc2OCc2ccccc2)cc1,?,14.1µM*
COc1cccc(Cc2nc3ccccc3nc2SCC(=O)N2CCCCC2C)c1 (stereo not given),-2.8%,?
N#C/C(=C\c1ccc(-c2ccc(C#N)cc2)o1)c1nc2ccccc2[nH]1,16.0%,i
CCOc1ccc(-c2noc(CSc3nnc(Cc4ccccc4)n3-c3ccc(F)cc3)n2)cc1,-22.9%,?
O=c1[nH]nc(-c2ccc(N3CCCCC3)c([N+](=O)[O-])c2)c2ccccc12,-0.7%,i
O=C(CCS(=O)(=O)Cc1cccc(F)c1)Nc1ccc(F)cc1,2.5%,i
Cc1nc2nc(SCC(=O)NCCc3ccc(Cl)cc3)nn2c(C)c1Cc1ccccc1Cl,-29.8%,35.5µM*
CCN(CC)c1ccc(C(=O)NCc2ccc3c(c2)CCN3C(=O)c2ccccc2)cc1,18.6%,i
COc1ccc(C2CC(=O)Nc3nc(N)sc32)cc1OCc1ccccc1Cl (stereo not given),-6.2%,39.8µM*
SMILES,UDG counter,AID inhibitor
CCOc1ccccc1N1CC(c2nc3ccccc3n2CCCCOc2cc(C)ccc2C)CC1=O (stereo not given),-9.6%,i
CNC(=O)c1ccc(-c2nc(CN3CCN(C(=O)Nc4cc(C)ccc4C)CC3)c(C)o2)cc1,6.7%,i
COc1ccc(S(=O)(=O)N2CCn3cccc3C2c2ccc(C)cc2)cc1C (stereo not given),79.4µM*,i
COc1ccc(-c2c(C#N)c(SCC(=O)Nc3ccccc3C)nc(C)c2C(=O)Nc2ccc(Cl)cc2)cc1,?,i
Cc1cccc(-n2cc(-c3ccccc3)c3c(N4CCC(C)CC4)ncnc32)c1,-4.4%[57.5 µM],?
CN(C(=O)COC(=O)Cn1cnc2c1c(=O)n(C)c(=O)n2C)c1ccccc1,10.2%,i
CCN(CC)S(=O)(=O)c1cc(-c2nnc(Nc3ccc(OC)c(C(N)=O)c3)c3ccccc23)ccc1C,?,35.5µM*
CCOC(=O)N1CCc2c(sc(NCc3cccc(F)c3)c2C(=O)Nc2ccc(OC)cc2)C1,?,i
FC(F)(F)c1cc(-c2ccco2)nc(=S)[nH]1,-2.0%,i
O=C(O)c1ccc(-n2c(/C=C\c3ccc(O)cc3)nc3ccccc3c2=O)cc1,-7.2%,i
Cc1oc2cc(OCC(=O)Nc3ccc(F)cc3F)ccc2c(=O)c1Oc1ccccc1F,-2.1%,i
COc1cccc(CNC(=O)c2ccc3c(=O)n4nc(Nc5ccccc5)sc4nc3c2)c1,-2.5%,i
COc1ccccc1C(=O)Nc1nc2nc(C)c(Cc3ccccc3)c(=O)n2[nH]1,-1.4%,35.5µM*
CCn1cc(S(=O)(=O)c2ccc(C)cc2C)c(=O)c2cc(F)c(N3CCCC3)cc21,?,22.4µM*
Cc1ccc(C2CCN(C(=O)c3cnn(-c4cccc(Cl)c4)c3C3CCN(C(=O)OC(C)(C)C)CC3)C2)cc1 (stereo not given),-2.1%,?
Cc1nc2cccnc2n1C1CCN(S(=O)(=O)c2ccc(Cl)cc2)CC1,?,i
Cc1ccc2nc(CN3CCN(S(=O)(=O)c4ccccc4)CC3)oc2c1,12.1%,i
Cc1cccc(Cn2c(=O)n3nc(-c4ccccc4)nc3c3ccccc32)c1,-20.4%,79.4µM*
O=C(COC(=O)c1n[nH]c(=O)c2ccccc12)NC(=O)Cc1ccccc1,-11.8%,i
Cc1cc(C)c(OCC(=O)N(Cc2ccco2)Cc2ccco2)c(C)c1,-0.8%[57.5 µM],44.7µM*
O=C(O)c1cc(Nc2nc(-c3ccccc3)cs2)ccc1O,10.6%,?
CCc1ccccc1Nc1nn2c(=O)c3ccc(C(=O)NCc4cccs4)cc3nc2s1,-19.1%,31.6µM*
CCOC(=O)c1sc(CC(=O)Nc2ccc(CC)cc2)nc1C,6.3%,i
CCOc1ccc(NC(=O)CN(C)S(=O)(=O)c2ccc3c(c2)c(=O)n(C)c(=O)n3C)cc1,-12.1%,22.4µM*
Cc1cc(C)c(C)c(SC(C(N)=O)c2ccccc2)c1C (stereo not given),1.7%,i
SMILES,UDG counter,AID inhibitor
CC(C)Oc1cccc(C2CC(=O)Nc3nc(N)sc32)c1 (stereo not given),-13.9%,28.2µM*
CN(C)CCNc1cccc(Br)c1,-7.1%,i
CC(C)CCNC(=O)NCCn1c(-c2ccccc2)nc2ccccc21,14.3%,i
CCn1cc(C(=O)NCCc2ccc(OC)c(OC)c2)c(=O)c2cc(S(=O)(=O)N3CCCCCC3)ccc21,-14.8%,i
Cn1nc(CC(=O)Nc2ccc(S(=O)(=O)N3CCCCCC3)cc2)c2ccccc2c1=O,-3.5%,i
CONC(=O)C(C)NC(=O)/C=C/c1ccccc1 (stereo not given),3.3%,i
Cc1ccc2c(c1)-c1c(cnn1CC(=O)N1CCN(c3cc(C)ccc3C)CC1)CO2,-11.4%,39.8µM*
CC1CCc2nc3ccccc3c(C(=O)Nc3ccccc3F)c2C1 (stereo not given),-0.4%,i
CNC(=S)N/N=C/c1cccc(Cl)c1,-6.9%,i
CCOc1cc(CNCC2CCCO2)ccc1OCc1ccccc1 (stereo not given),-3.1%,i
CC1Cc2ccccc2N1S(=O)(=O)c1nnc(NC(=O)c2ccccc2Br)s1 (stereo not given),6.7%,44.7µM*
CCOc1ccccc1NC(=O)C(CC)Sc1nc2ncccc2[nH]1 (stereo not given),-2.2%[57.5 µM],i
Cc1c(C(=O)N(C)C)sc2c1c(=O)n(-c1ccc(F)cc1)c(=O)n2Cc1ccccc1C#N,89.1µM*,i
COc1ccc(CNC(=O)c2nn(C)c3c2CS(=O)(=O)c2ccccc2-3)cc1,-1.4%,i
CC(C)c1ccc(OCC(=O)Nc2cc(-c3nc4ncccc4o3)ccc2Cl)cc1,0.8%,i
Cc1oc(-c2ccccc2Cl)nc1CS(=O)(=O)CC(=O)NC(C)CCc1ccccc1 (stereo not given),-24.7%,20µM*
CCC(=O)Nc1sc2c(c1C#N)CCC(CC)C2 (stereo not given),3.7%,i
